Screening data deposited in PubChem BioAssay by National Center for Advancing Translational Sciences (NCATS).
HPGD block = inhibitors of human 15-hydroxyprostaglandin dehydrogenase (HPGD); P15428; purified HPGD, NADH fluorescence kinetic, PGE2 substrate; Potency, µM, for the others: at the top dose activity change, negative = inhibition, usual class: inhibitors; 4.3% of 150,000 active; active = well fitted inhibition curve with a large enough effect, not every such curve was filed as active; inconclusive = small, poorly fitted or top-dose-only effect, or another doubt; inactive = no such curve, though single readings can be large or run the other way
Target sequence (P15428 whole entry, looked up): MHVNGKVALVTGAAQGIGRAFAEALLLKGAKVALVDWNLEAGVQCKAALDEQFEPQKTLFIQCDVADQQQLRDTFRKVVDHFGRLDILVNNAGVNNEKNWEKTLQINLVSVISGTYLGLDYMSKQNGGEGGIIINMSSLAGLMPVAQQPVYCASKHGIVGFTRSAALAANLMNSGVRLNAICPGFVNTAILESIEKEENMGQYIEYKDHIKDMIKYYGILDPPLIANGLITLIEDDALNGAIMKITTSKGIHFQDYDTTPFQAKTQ
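NADH formation kinetics: reaction with 30 uM PGE2 and 1 mM NAD+ (final), 20 nM enzyme, Tris-HCl pH 8 with Tween 20, after 15 min compound preincubation at room temperature. Fluorescence change, last versus first of five reads.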
ALDH1A1 block = inhibitors of human aldehyde dehydrogenase 1A1. AID 1030. 7.3% of 220,000 active. Potency, µM (titrated, usually from 75.3 µM), for the others: at the highest dose activity, negative = inhibition, usual class: inhibitors. Purified ALDH1A1, NADH fluorescence, propionaldehyde substrate; active = well fitted inhibition curve with a large enough effect, not every such curve was filed as active; inconclusive = small, poorly fitted or top-dose-only effect, or another doubt; inactive = no such curve, though single readings can be large or run the other way;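 also: plate controls were no enzyme wells and a reference inhibitor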
Target sequence (P00352 whole entry, looked up): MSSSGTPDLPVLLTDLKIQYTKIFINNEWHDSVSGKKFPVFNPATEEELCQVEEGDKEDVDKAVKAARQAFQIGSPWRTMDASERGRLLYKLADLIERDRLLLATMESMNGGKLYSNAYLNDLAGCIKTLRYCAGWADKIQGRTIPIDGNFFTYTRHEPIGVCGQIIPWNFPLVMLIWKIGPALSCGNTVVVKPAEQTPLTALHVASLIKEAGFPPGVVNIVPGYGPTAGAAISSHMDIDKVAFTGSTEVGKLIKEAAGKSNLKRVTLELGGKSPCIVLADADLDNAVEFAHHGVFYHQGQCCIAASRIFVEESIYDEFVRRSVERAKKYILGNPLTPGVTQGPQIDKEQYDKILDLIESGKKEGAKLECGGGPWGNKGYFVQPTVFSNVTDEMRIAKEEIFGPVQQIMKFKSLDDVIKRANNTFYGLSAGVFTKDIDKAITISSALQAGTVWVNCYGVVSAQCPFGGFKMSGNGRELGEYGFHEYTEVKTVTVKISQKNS
KinaseGlo FLuc = counter-screen: inhibitors of Kinase-Glo firefly luciferase | Kinase-Glo luciferase, ATP luminescence, 8 min | AID 1379 | 0.28% of 200,000 active | Q27757 | Potency, µM (top dose mostly 38.3 µM), for the others: at the top dose activity change, negative = inhibition, actives largely listed as inhibitors; also: nearly all actives have a fitted effect of over 60% in size
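Light output from Kinase-Glo luciferase with luciferin and 10 uM ATP in 50 mM imidazole pH 7.2, KCl, MgCl2, Tween 20, BSA; compound pin-delivered, 8-min ambient incubation, then luminescence read.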
IMPase Li cell = cell-permeable IMPase inhibitors with lithium potentiation. AID 1457. Potency, µM (highest dose often 59.4 µM), without a hit: at the top dose activity, negative = IMPase inhibition, hits mostly inhibitors. 0.35% of 210,000 active. CHO-M1 cells, IP1 TR-FRET (IP-One), carbachol + lithium;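 also: IP1 builds up when IMPase is blocked and the TR-FRET signal falls; plate controls were basal vehicle for no effect and high inhibitor control for full effect; nearly all actives have a fitted effect of over 50% in size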
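Concentration–response in CHO-M1 cells, lithium-potentiated; 30 min at 37C. IP1 detected by competitive TR-FRET after 10 min lysis at RT. Hill-fitted AC50.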
LMNA splice mod = modulators of lamin A splicing; HeLa LMNA splicing GFP/RFP minigene ratio, 48 h; Potency, µM (titrated, usually from 46.1 µM), without a hit: top-dose ratio change, negative = inhibition, hits mostly inhibitors; 0.01% of 200,000 active; active = well fitted inhibition curve with a large enough effect in the signal ratio, with a control signal flat, not every such curve was filed as active; inconclusive = small, poorly fitted or top-dose-only effect, or effect the other way, or a change in a side signal; the % refers to the signal ratio
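S3 HeLa cells stably expressing lamin A-EGFP splicing minigene plus DsRed2, 600 cells/well, 48 h compound exposure at 37C. Laser-scanning cytometry; analysed as GFP (500-530 nm)/RFP (575-640 nm) total intensity ratio; 0.5% DMSO vehicle.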
* hit, by the source's call; ? = inconclusive; . = no result given; ! = not confirmed by another sample; [ ] = dose if it differs, or a comment. A selection: hits, their analogues and other compounds. The true share with any hit is near 9%. Unless noted, calls follow the shape of the dose curve; as a rule, active = well fitted curve in the direction sought with a large enough effect; inconclusive = small, poorly fitted or top-dose-only effect, or another doubt; inactive = no such curve, though single readings can be large; an effect the other way counts as inactive or inconclusive. Unless noted, % is scaled to controls: 0 for no effect and ±100 for the full control effect; potency is read from the fitted curve at half-maximal effect.

SMILES	HPGD block	ALDH1A1 block	KinaseGlo FLuc	IMPase Li cell	LMNA splice mod
COc1ccc(CCNC(=O)C(=O)NCCOc2ccccc2)cc1OC	-15%	4µM*	4%	-5%	1%
CCOC(=O)CSc1ccc(S(=O)(=O)N2CCCCC2)cc1[N+](=O)[O-]	-7%	-11%	-1%	4%	3%
Cc1cc(/C=N\NC(=O)c2cccs2)c(C)n1-c1ccc2ncccc2c1	?	20µM*	-11%	22%[38.3 µM]	?
O=C(/C=C/c1ccccc1Cl)Nc1ccc(-c2nnc3n2CCCCC3)cc1	4µM*	-4%	-2%	-9%	-5%
CCC(C)NS(=O)(=O)c1ccc(OCC(=O)Nc2ccc3c(c2)OCO3)cc1 (stereo not drawn)	-15%	1.3µM*	2%	-8%[38.3 µM]	1%
O=C1C2C3C=CC(C4CC34)C2C(=O)N1Cc1ccco1 (stereo not drawn)	-1%	22µM*	0%	-2%	8%
Cc1ccc(-c2ccc(CCC(=O)O)o2)cc1	-19%	?	0%	-10%[38.3 µM]	12%
Cc1nn2cc(-c3ccccc3)nc2s1	-6%	5%	-16%	-5%[38.3 µM]	-2%
CCCCn1c2c(c(=O)n(C)c1=O)C(c1ccc(OC)cc1)N1CCCCCC1=N2 (stereo not drawn)	-11%	0.14µM*	-7%	7%[38.3 µM]	2%
O=C(Nc1ccccc1)C1=C[C@H](c2csc3ccccc23)C[C@H](OCc2ccc(CO)cc2)O1	.	-6%	.	15%	.
CCC(CC)NCc1ccc2c(c1)c1ccccc1n2CC	.	20µM*	-3%	13%	.
CCc1c(C)nc(SCc2nc(-c3ccccc3)no2)[nH]c1=O	.	.	.	.	-29%[46 µM]
COC(=O)C1=C(C)NC(C)=C([N+](=O)[O-])[C@@H]1c1ccccc1C(F)(F)F	-7%	-7%	1%[39.9 µM]	-6%	.
COc1cc(C(=O)NNC(=O)c2cc(C)[nH]n2)cc(OC)c1OC	.	2%	1%	-4%	?
O=C(NCCC1=CCCCC1)C1CCC(CNS(=O)(=O)c2ccccc2)CC1 (stereo not drawn)	-13%	0.56µM*	-1%	-3%	9%
CCCCC(CC)CN1CN(CC(CC)CCCC)CC(C)(N)C1 (stereo not drawn)	-6%	1%	-6%	21%	.
COc1ccc(-c2c(C)nn(-c3ccccc3)c2N)cc1	20µM*	-3%	6%	27%[38.3 µM]	6%
COc1cccc(NC(=O)CSc2nc3ccccc3n2C)c1	.	6%	0%	3%	-3%[46 µM]
CC(=O)c1cccc(NC(=O)C2CC(=O)N(c3cccc(C)c3C)C2)c1 (stereo not drawn)	-2%	5µM*	-2%	1%[38.3 µM]	4%
Cc1ccc(OCCC(=O)OCC(=O)Nc2cc(S(=O)(=O)N(C)C)ccc2C)cc1	.	4µM*	2%	-1%	-15%[46 µM]
C=CCSC1=N/C(=C\c2sccc2C)C(=O)S1	-12%	2%	-4%	0%[38.3 µM]	-8%
Cc1cc2ncc(-c3ccccc3)nc2cc1C	.	-6%	.	3%	.
CC(c1ccccc1)N1CCN(C(=O)CCl)CC1 (stereo not drawn)	.	0.45µM*	4%	8%	.
O=C(CC1C(=O)N(c2ccccc2)C(=O)N1C1CCCCC1)Nc1ccccc1 (stereo not drawn)	-11%	7%	-1%	14%[38.3 µM]	8%
Cc1ccc(C(=O)NCCNS(C)(=O)=O)cc1	.	-4%	0%	2%	.
SMILES	HPGD block	ALDH1A1 block	KinaseGlo FLuc	IMPase Li cell	LMNA splice mod
CCCCn1c(=O)c2c(O)cc(=O)oc2c2ccccc21	-8%	16µM*	-8%	?	-3%
CCN(c1ccccc1)c1nc2ccsc2c(=O)s1	-23%	?	0%	-3%[38.3 µM]	-2%
N#CCCN1CCN(C2=NC(=O)C(=C3CCCCC3)S2)CC1	?	1.3µM*	-9%	-19%[38.3 µM]	?
O=C(NCc1ccc2c(c1)OCO2)C1CCN(S(=O)(=O)N2CCCCC2)CC1	-8%	5µM*	2%	-1%	?
Cn1c(=O)[nH]c2nnc(-c3ccc(Cl)c(Cl)c3)nc2c1=O	.	.	.	.	0%[46 µM]
Cc1ccc2[nH]c(=O)c(CN(CC3CCCO3)C(=S)NCc3ccco3)cc2c1 (stereo not drawn)	-8%	?	-1%	9%	-6%
O=C1C=CC(=C(c2ccc(O)cc2)c2ccc(O)cc2)C=C1	14µM*	-10%	-1%	3%	.
O=C1NC(=O)/C(=C\c2ccc(Oc3ccc([N+](=O)[O-])cn3)cc2)S1	13µM*	?	-1%	2%	?
COc1ccc(OC)c(C2C(C(C)=O)=C(O)C(=O)N2Cc2cccnc2)c1 (stereo not drawn)	-12%	28µM*	-1%	-10%[38.3 µM]	-4%
COc1cccc(CC2(CO)CCCN(Cc3[nH]c4ccc(C)cc4c3C)C2)c1 (stereo not drawn)	.	22µM*	.	.	.
Cc1ccccc1-c1noc(-c2ccccc2C(=O)NCc2ccco2)n1	.	14µM*	.	.	.
COc1ccc(-c2nc3c(c4c2C[C@H](c2ccccc2)OC4)CN(C(=O)N[C@@H](C)c2ccccc2)CC3)c(C)c1	-13%	3.5µM*	-1%[7.66 µM]	3%	-3%[9.22 µM]
COC(=O)N1C(C)=Cc2ccccc2C1C/C(C)=C/C(C)=O (stereo not drawn)	-8%	10%	1%	18%	-12%[9.22 µM]
Cc1ccc2cc(CN(CC3CCCO3)C(=S)Nc3ccccc3)c(=O)[nH]c2c1 (stereo not drawn)	.	?	-10%	18%	23%[46 µM]
O=C(O)c1cc2c(cc1S(=O)(=O)O)[C@H]1[C@@H](C3[C@H]2[C@@]2(Cl)C(Cl)=C(Cl)C3(Cl)C2(Cl)Cl)[C@]2(Cl)C(Cl)=C(Cl)C1(Cl)C2(Cl)Cl (stereo partly drawn)	?	-11%[13.5 µM]	-21%[7.66 µM]	-8%	.
O=C(/C=C/c1ccc(O)c(O)c1)OC(Cc1ccc(O)c(O)c1)C(=O)O (stereo not drawn)	22µM*!	-15%	0%	23%	.
CC(CNC(=O)c1sc2ncccc2c1-n1cccc1)c1ccccc1 (stereo not drawn)	.	.	.	.	11%[46 µM]
CC1CC(C)(C)NC(=S)N1CCC(=O)N1c2ccccc2CC1C (stereo not drawn)	.	4%	-1%	2%	3%[9.22 µM]
CNC(=O)C1(C)C=CCN1C(=O)OC (stereo not drawn)	-1%	4%	0%	-2%	.
COc1ccc([C@H](O)c2ccccn2)cc1	-2%	3%[13.5 µM]	-2%[7.66 µM]	2%	.
CCCCNC(=O)/C=C/c1ccc(OC)c(Br)c1	25µM*	-1%	4%	7%	-4%
CCOc1ccc(-c2csc(Cn3c(CN4CCN(C)CC4)nc4ccccc4c3=O)n2)cc1	.	14µM*	.	.	-20%
N#C/C(=C/c1ccc(N2CCCCC2)o1)c1cccc(F)c1	?	?	-5%	30%[38.3 µM]	-2%
C[C@@H](C(=O)Nc1ccc2ccccc2c1)[C@@H]1C[C@@]1(C)[C@@H](NS(=O)(=O)c1ccc(-c2ccccc2)cc1)c1ccccc1	-14%	2%	-1%	-10%	.
CCCC(=O)Oc1ccc(-c2nccc(C(OC)OC)n2)cc1	.	1%	3%	-10%	-2%[46 µM]
Cc1ccc(N=Cc2nc(-c3ccco3)oc2O)cc1	-21%	?	4%	16%[38.3 µM]	8%
CC1(C)CC(=O)C=C(Nc2ccccc2F)C1	22µM*	?	-5%	-6%[38.3 µM]	-5%
